According to the supplement of paper PMC10849652:
About 7,900 targets were measured; listed, in parts, are those with a hit and a random draw of the rest. About 0.6% of all pairs of compound and target were hits.

Each target was assayed with CC(C)N(C[C@H]1O[C@@H](n2cnc3c(N)ncnc32)[C@H](O)[C@@H]1O)[C@H]1C[C@@H](CCc2nc3cc(C(C)(C)C)ccc3[nH]2)C1 [pinometostat] (assay: log2 fold change, soluble protein after heating vs DMSO (PISA); higher = thermal stabilisation; K562 cells, 10 uM, 30 min; active = over 0.2 and 3.5 SD of the protein, either way, in both replicates (recomputed)).
Summary of the method: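 K562 cells at 2×10^6 cells/mL were treated for 30 min with 10 μM compound, and aliquots were heated for 3 min over 48°C-58°C before pooling. Extraction used PBS with 0.5% NP-40 at 4°C, and soluble protein was the supernatant after 21,000xg for 90 min, measured by TMTpro 16plex LC-MS/MS with channel sums equalised. Thermal stability values, relative to control samples and from duplicates, are log2 fold changes.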

Sequence of UniProt Q92585 (Q92585 whole entry, looked up): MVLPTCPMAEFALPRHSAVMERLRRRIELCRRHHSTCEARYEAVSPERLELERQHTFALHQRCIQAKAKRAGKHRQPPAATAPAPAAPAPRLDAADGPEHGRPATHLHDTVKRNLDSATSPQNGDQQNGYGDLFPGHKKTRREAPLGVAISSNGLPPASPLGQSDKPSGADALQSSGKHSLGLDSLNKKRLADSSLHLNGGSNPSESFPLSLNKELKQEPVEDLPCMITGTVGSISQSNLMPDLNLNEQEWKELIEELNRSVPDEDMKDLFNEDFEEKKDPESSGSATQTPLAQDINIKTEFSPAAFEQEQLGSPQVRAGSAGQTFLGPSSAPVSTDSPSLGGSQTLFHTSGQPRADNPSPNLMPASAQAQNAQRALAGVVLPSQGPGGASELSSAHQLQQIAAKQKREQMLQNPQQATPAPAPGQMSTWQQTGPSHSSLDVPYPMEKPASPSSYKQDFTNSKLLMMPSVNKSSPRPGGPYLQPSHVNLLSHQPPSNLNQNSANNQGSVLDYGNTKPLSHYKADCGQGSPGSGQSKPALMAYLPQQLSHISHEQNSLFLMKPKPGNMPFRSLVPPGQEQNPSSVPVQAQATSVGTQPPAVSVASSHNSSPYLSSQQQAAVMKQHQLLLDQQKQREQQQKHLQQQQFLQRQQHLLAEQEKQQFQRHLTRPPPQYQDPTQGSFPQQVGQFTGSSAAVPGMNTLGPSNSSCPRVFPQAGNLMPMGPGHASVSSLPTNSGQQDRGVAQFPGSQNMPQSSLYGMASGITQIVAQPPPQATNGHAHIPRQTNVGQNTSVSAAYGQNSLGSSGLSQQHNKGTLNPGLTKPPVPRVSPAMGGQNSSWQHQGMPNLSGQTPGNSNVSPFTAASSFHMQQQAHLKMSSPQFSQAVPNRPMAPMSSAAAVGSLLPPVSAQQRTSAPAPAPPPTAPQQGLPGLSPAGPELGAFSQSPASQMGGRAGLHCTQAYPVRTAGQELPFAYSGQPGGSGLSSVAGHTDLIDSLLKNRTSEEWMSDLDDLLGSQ
Sequence of UniProt P17936 (P17936 whole entry, looked up): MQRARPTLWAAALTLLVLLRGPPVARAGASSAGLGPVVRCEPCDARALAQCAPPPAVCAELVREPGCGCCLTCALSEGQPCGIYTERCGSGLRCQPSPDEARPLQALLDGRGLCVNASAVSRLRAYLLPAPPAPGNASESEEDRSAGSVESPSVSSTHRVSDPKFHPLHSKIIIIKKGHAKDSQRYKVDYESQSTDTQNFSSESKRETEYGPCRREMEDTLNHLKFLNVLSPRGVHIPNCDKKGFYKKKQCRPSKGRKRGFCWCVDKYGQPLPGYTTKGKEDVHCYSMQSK
Sequence of UniProt P07948 (P07948 whole entry, looked up): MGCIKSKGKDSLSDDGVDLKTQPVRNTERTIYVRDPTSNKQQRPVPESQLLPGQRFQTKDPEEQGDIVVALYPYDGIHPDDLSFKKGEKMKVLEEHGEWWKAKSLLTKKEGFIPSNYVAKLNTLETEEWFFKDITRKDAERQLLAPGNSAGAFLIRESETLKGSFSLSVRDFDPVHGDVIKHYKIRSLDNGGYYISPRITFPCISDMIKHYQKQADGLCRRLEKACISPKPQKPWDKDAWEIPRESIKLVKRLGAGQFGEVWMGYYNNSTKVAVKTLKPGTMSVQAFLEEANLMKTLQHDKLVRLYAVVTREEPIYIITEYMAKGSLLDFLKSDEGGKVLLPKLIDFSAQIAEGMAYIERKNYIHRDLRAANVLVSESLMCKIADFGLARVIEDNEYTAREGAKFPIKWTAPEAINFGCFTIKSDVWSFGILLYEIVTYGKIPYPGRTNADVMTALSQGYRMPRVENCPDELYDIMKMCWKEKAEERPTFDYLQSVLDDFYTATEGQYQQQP
Sequence of UniProt Q8WYH8 (Q8WYH8 whole entry, looked up): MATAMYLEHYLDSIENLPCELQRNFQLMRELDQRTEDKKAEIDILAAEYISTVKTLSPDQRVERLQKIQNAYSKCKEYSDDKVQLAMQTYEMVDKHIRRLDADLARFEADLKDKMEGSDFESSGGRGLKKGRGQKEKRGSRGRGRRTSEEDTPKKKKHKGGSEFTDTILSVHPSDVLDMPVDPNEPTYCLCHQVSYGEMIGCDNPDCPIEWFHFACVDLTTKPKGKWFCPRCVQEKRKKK
Sequence of UniProt Q32MZ4 (Q32MZ4 whole entry, looked up): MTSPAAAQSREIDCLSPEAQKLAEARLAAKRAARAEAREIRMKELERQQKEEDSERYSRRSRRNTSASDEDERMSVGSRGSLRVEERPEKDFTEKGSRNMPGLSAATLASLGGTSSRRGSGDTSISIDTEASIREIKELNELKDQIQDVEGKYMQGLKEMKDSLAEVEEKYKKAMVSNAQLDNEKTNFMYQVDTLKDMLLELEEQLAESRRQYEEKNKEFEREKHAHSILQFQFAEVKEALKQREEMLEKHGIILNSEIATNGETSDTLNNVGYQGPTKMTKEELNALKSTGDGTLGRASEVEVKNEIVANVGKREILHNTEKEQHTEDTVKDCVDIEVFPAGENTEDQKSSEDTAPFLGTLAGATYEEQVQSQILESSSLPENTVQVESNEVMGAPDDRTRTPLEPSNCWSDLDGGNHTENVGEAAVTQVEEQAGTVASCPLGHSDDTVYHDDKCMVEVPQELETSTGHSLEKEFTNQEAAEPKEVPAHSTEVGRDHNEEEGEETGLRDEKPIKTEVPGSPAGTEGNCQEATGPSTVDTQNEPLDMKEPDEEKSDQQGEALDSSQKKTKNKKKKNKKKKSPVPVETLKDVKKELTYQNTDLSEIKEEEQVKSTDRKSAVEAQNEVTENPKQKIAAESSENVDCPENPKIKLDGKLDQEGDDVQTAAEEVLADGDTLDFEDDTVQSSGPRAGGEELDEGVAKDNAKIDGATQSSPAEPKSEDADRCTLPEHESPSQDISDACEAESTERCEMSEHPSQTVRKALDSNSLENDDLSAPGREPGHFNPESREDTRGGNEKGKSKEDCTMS
Sequence of UniProt Q13164 (Q13164 whole entry, looked up): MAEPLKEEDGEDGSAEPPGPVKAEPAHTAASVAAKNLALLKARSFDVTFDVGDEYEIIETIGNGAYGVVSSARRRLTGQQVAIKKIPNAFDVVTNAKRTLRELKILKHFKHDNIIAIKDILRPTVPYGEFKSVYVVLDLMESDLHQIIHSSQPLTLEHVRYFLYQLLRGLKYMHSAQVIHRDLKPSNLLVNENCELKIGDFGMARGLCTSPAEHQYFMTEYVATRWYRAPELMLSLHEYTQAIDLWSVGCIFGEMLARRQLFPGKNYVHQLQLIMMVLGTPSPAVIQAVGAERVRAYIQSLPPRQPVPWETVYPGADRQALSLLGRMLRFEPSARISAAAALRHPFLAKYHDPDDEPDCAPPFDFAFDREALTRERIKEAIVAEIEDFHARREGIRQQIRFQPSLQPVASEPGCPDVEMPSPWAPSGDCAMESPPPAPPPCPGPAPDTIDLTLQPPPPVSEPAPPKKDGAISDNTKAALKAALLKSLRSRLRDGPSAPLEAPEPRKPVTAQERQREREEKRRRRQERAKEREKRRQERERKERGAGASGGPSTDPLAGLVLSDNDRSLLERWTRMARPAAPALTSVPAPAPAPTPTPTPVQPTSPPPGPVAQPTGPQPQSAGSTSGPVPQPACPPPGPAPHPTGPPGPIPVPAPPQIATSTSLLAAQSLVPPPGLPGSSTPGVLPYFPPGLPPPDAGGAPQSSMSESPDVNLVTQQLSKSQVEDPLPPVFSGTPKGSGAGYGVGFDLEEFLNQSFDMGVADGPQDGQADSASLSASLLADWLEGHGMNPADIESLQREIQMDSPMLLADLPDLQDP
Sequence of UniProt Q9NYL2 (Q9NYL2 whole entry, looked up): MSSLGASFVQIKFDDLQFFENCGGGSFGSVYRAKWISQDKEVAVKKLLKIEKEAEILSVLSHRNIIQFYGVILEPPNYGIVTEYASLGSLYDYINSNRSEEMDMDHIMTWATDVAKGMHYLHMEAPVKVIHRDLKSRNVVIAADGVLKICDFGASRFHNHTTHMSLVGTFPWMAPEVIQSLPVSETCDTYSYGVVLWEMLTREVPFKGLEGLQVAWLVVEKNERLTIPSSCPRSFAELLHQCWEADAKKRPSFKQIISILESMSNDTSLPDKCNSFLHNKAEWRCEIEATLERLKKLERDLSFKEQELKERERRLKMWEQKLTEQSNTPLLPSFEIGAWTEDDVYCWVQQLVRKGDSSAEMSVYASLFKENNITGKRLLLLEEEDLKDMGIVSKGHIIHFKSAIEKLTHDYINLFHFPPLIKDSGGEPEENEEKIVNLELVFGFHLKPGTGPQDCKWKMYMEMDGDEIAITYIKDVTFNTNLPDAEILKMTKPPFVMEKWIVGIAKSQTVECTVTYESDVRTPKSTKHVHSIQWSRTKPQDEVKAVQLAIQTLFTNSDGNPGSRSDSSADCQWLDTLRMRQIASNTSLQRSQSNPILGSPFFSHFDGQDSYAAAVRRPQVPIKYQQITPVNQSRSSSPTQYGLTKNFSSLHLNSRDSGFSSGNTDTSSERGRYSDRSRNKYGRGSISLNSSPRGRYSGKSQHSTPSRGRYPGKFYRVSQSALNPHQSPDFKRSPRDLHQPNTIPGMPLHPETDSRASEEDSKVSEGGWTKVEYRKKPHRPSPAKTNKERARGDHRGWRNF
Sequence of UniProt Q15759 (Q15759 whole entry, looked up): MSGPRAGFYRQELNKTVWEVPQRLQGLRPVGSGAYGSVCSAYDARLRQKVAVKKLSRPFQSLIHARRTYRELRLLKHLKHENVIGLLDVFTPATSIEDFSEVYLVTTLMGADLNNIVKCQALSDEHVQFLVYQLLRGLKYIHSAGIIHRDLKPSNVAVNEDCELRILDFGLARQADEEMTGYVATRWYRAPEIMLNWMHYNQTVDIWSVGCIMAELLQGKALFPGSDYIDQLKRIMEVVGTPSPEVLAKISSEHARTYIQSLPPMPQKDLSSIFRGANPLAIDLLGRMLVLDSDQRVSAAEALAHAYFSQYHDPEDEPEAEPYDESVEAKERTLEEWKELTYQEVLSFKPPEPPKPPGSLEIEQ

log2 fold change, inactive:
IKZF1 (UniProt R9R4D9) -0.103
MAML1 (UniProt Q92585) -0.133
IGFBP3 isoform 2 (UniProt P17936) -0.004
ITPRID2 (UniProt P28290) 0.03
LRRFIP1 isoform 4 (UniProt Q32MZ4) -0.019
ING5 (UniProt Q8WYH8) 0.097
MAPK11 (UniProt Q15759) -0.111
MAPRE3 isoform 2 (UniProt Q9UPY8) -0.101
LYN isoform 2 (UniProt P07948) 0.147
MAP3K20 isoform 2 (UniProt Q9NYL2) -0.021
MAPK7 (UniProt Q13164) 0.105
